Reference: PubChem BioAssay (NCATS)
Records with an inconclusive call do not appear. A number with no mark means an inactive call. Calls of active or inactive are those of the source. Calls come from the whole dose curve; as a rule, active = well fitted curve in the direction sought with a large enough effect in the main read-out, with a control signal flat (not every such curve was filed as active); inconclusive = small, poorly fitted or top-dose-only effect, or effect the other way, or a change in a side signal; inactive = no such curve, though single readings can be large or run the other way.

Assay: qHTS Validation Assay to Find Inhibitors of Chronic Active B-Cell Receptor Signaling (AID 485345)
Settings: ABC-DLBCL cells, chronic BCR signaling reporter, CBG luciferase; series mostly up to 46.1 µM; activity change: at the top concentration
From the text: NIH Molecular Libraries Probe Production Network [MLPCN]
NIH Chemical Genomics Center [NCGC]
PI Name: Dr. R. Eric Davis
Diffuse large B-cell lymphoma (DLBCL) is the most common category of non-Hodgkin lymphoma, with ~20,000 new cases per year in the United States. DLBCL should be regarded as a collection of different neoplasms. Microarray gene expression analysis has defined two principal types of DLBCL, named for their similarity to normal B cell stages or activation states: a germinal center B-cell (GCB) type, and an activated B-cell (ABC) type. In ABC-DLBCL, a constitutive high-level activity of the NF-kappaB family of transcription factors has been observed (1) and NF-kappaB target genes are more highly expressed in ABC primary tumors than in GCB tumors. Functional studies have shown a constitutive high-level activity of the IkappaB (inhibitor of kappa-B) kinase (IKK) complex. […] Further analysis of DLBCL primary tumors for NF-kappaB target gene expression imply that although CARD11 is required for constitutive IKK activity in all ABC-DLBCL lines, mutations in CARD11 may be the root cause of IKK activation only in lines or tumors with such mutations. In other words, CARD11 mutations may explain NF-kappaB activation in only 10% of ABC-DLBCL cases. […] This process has been termed 'chronic active BCR signaling' (CABS).
The goal of this screen is to find small-molecule inhibitors of the CABS pathway found in ABC-DLBCL lines using a cell-based assay that measures IkappaBalpa stability, which has already been extensively validated in the OCI-Ly3 line (PubChem AID:445; REF: 4).
A cell-sensor assay for I-kappa-B-alpha stabilization has been developed. The assay uses green (CBG68) and red (CBR) emitting beetle luciferases [Chroma-GloTM developed by Promega Corp.] where the green luciferase is fused to IkappaBalpha and the red luciferase is present in its native state. Both luciferase genes are stably present in the TMD8 human ABC DLBCL cell line, but their expression is under the control of tetracycline-inducible promoters. Following the addition of doxycycline to induce expression of the luciferases, the green luminescence in control cultures rises only slowly because the CBG fusion partner IkappaBalpha is targeted by IKK activity for rapid degradation. In contrast, green luminescence rises rapidly in the presence of proteasome inhibitors or IKK inhibitors. The rise in red luminescence of CBR is not affected by proteasome or IKK inhibitors, and serves as normalization for cell number and nonspecific effects. Compounds were screened as a concentration-titration series that ranged from 46 uM to 3 nM.
NCGC Assay Protocol Summary:
Cells were seeded in 1536-well plates at 5000 cells/4uL in IMDM medium containing 0.5% FBS, w/o phenol red, 1% penicillin/streptomycin. Then, 23 nL of compounds or DMSO were delivered to each well using a pin tool. One uL 20ng/ml doxycycline was then dispensed into white solid 1536-well plates and the plates were incubated at 37C/5% C02 in a cell incubator for 4 hrs. Then 4 uL luminescent substrate mix (in-house prepared: 150 mM Tris-Cl, pH 7.6, 3 mM MgCl2, 1% Triton X-100, 5 mM DTT, 0.2 mM CoA, 0.15 mM ATP, 5 mM D-luciferin, final concentrations) was added to each well. The plate was incubated at r.t. for 10-15 min. The plates were measured on a ViewLux plate reader for green luminescence (540/20 nm filter) and red luminescence (618/8 nm filter). The green and red luminescent signals were corrected for red and green luminescence filter overlap using previously determined filter calibration constants (determined using the procedure outlined in the Promega Technical Manual; REF 4). The %Activity was determined from the ratio of corrected green/red luminescent values. MG132 were used as control. Green luminescent and ratio %Activity was determined by normalizing to the difference in signal between basal cells (0% Activity) and cells incubated with 10 uM of the proteasome inhibitor MG-132 (100% Activity). […]

Row | SMILES | activity change [%] | outcome
1 | COc1cc(C(O)CN)ccc1O (stereo not given) | -14.9 | –
2 | Cn1cnc(CCN)c1 | -7.06 | –
3 | CNCCc1c[nH]c2ccc(O)cc12 | -9.28 | –
4 | COC(=O)[C@@H](N)CCCN=C(N)N[N+](=O)[O-] | -4.55 | –
5 | NC1CCc2cc(O)c(O)cc2C1 (stereo not given) | -3.4 | –
6 | C[C@@H](N)Cc1cnc[nH]1 | -2.2 | –
7 | CCCN(CCC)[C@@H]1CCc2ccc(O)cc2C1 | 1.03 | –
8 | CCCN1CCO[C@@H]2c3cc(O)ccc3OC[C@H]21 | -9.97 | –
9 | CS(=N)(=O)CC[C@H](N)C(=O)O (stereo not given in full) | -6.28 | –
10 | NC(=NCCC[C@H](N)C(=O)O)N[N+](=O)[O-] | -1.13 | –
11 | CC[C@@H](C(N)=O)N1CCCC1=O | -5.84 | –
12 | NC1CC1c1ccccc1 (stereo not given) | -3.45 | –
13 | S=C(NC1CCCCC1)N1CCC(c2cnc[nH]2)CC1 | -11.7 | –
14 | NC(=O)CN1CC(O)CC1=O (stereo not given) | 1.14 | –
15 | c1ccc2sc(C3(N4CCCCC4)CCCCC3)cc2c1 | -4 | –
16 | O=C1CCCN1CC#CCN1CCCC1 | 1.96 | –
17 | Clc1cnc(Oc2ccc(Oc3ncc(Cl)cc3Cl)cc2)c(Cl)c1 | -0.414 | –
18 | NCc1cc(=O)[nH]o1 | 1.05 | –
19 | CC(=O)[C@H]1CCC2C3CC[C@H]4C[C@H](O)CC[C@]4(C)C3CC[C@@]21C (stereo not given in full) | -15.6 | –
20 | CC(C)Oc1cccnc1N(C)C1CCN(Cc2ccccc2)CC1 | -7.12 | –

Row | SMILES | activity change [%] | outcome
21 | CC(Cc1ccc(O)cc1)NCC(O)c1cc(O)cc(O)c1 (stereo not given) | -12.3 | –
22 | CCCN1CCC[C@H](c2cccc(O)c2)C1 | -9.87 | –
23 | C=CCN1CC[C@]23CCCCC2[C@H]1Cc1ccc(O)cc13 (stereo not given in full) | -4.8 | –
24 | NC(CP(=O)(O)O)C(=O)O (stereo not given) | 1.56 | –
25 | NCCc1c[nH]c2ccc(O)cc12 | -3.16 | –
26 | O=C(O)[C@@H]1CCN1 | -3.24 | –
27 | CC(C)NC(C)Cc1ccc(I)cc1 (stereo not given) | -1.93 | –
28 | c1ccc(C2(c3ccccc3)CC2C2=NCCN2)cc1 (stereo not given) | -7.78 | –
29 | C[C@]12N[C@H](Cc3ccccc31)c1ccccc12 | -4.21 | –
30 | CNCCc1ccc(O)c(O)c1 | -1.45 | –
31 | CC1=NN=C(c2ccc(N)cc2)c2cc3c(cc2C1)OCO3 | -19.9 | –
32 | CC(=O)NCCc1c[nH]c2ccccc12 | -0.296 | –
33 | O=C(Cc1ccc(Cl)c(Cl)c1)N1CCCCC1CN1CCCC1 (stereo not given) | -2.57 | –
34 | CCCCc1ccc(C(=O)O)nc1 | -7.07 | –
35 | C[N+]1(C)C2CCC1CC(OC(=O)C(CO)c1ccccc1)C2 (stereo not given) | – | inactive
36 | O=C(O)CC[N+](=O)[O-] | -9.76 | –
37 | C#CCOC(=O)C1=CCCN(C)C1 | -18.1 | –
38 | c1ccc(CCCN2CCN(CCOC(c3ccccc3)c3ccccc3)CC2)cc1 | 0.511 | –
39 | O=C(O)Cc1cnc[nH]1 | -14.6 | –
40 | NC(N)=NOCCC(N)C(=O)O (stereo not given) | 8.03 | –
